Bioassay records deposited in PubChem BioAssay by several laboratories.
HSP90 inh = HSP90 refolding inhibition in rabbit reticulocyte lysate; luciferase refolding luminescence, 3 h; 0.91% of 290,000 active; inhibition, % at 5.6 µM;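 active means inhibition above the screen-wide mean plus 3 SD, computed separately per campaign, cut at about 16% in these data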;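 further: 0% = DMSO wells and 100% = 60 µM geldanamycin wells; inhibitors lower the luminescence because luciferase stays unfolded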
SENP8 block-1 = SENP8 (human) protease inhibition; AID 602440; inhibition, % at 20 µM; recombinant SENP8, Nedd8 substrate fluorescence; 0.64% of 360,000 active; in the data active means inhibition mostly above about 40%, no sharp cut-off; inactive means mostly below about 27%
Target sequence (Q96LD8 whole entry, looked up): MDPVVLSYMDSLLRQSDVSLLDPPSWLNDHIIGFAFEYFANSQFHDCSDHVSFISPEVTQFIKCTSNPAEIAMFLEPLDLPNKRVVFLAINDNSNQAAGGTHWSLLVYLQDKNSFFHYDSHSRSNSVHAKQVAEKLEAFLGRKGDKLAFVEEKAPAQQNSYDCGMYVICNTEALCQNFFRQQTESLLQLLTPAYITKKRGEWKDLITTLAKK
SENP6 block = blocks the human protease SENP6 | Recombinant SENP6 catalytic domain, aminoluciferin luminescence | inhibition, % at 10 µM | 1.8% of 330,000 active;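 active means inhibition above about 50% at the single tested dose, limit read from the data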;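 further: plate controls were DMSO wells with enzyme for no effect and DMSO wells lacking enzyme for full effect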
SENP7 block = SENP7 protease inhibition | Q9BQF6 | recombinant SENP7, Z-RLRGG-aminoluciferin luminescence, 40 min | inhibition, % at 5 µM | 1.5% of 330,000 active | AID 434973;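 active means inhibition above about 50% at the single test dose, limit read from the data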;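 further: plate controls were DMSO with enzyme for no effect and no enzyme buffer wells for full effect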
SENP8 block-2 = inhibitors of human SENP8 protease | purified SENP8, Z-RLRGG-aminoluciferin cleavage, luminescence | inhibition, % at 10 µM | 1.2% of 330,000 active; in the data active means inhibition above about 50%
SENP8 conf = human SENP8 inhibition, confirmed; shares compounds with SENP7 block; Recombinant SENP8, Z-RLRGG-aminoluciferin luminescence, 60 min; inhibition, % at 12.5 µM; 40% of 6,200 active; AID 488912;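 active means mean inhibition across replicates above about 50%, limit read from the data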
SENP6 conf = human SENP6 inhibition, confirmed; shares compounds with SENP7 block; recombinant SENP6, Z-RLRGG-aminoluciferin luminescence; inhibition, % at 12.5 µM; 58% of 6,200 active
SENP7 confirm = confirmation of human SENP7 protease inhibitors | shares compounds with SENP7 block | recombinant SENP7, Z-RLRGG-aminoluciferin luminescence, 40 min | inhibition, % at 12.5 µM | 69% of 6,200 active | AID 488917
Casp3 select = caspase-3 inhibition (SENP selectivity assay); inhibition, % at 12.5 µM; shares compounds with SENP7 block; purified caspase-3, Z-DEVD-aminoluciferin luminescence, 60 min; 60% of 6,200 active;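 active means mean inhibition above about 50%, limit read from the data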;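 further: plate controls were enzyme with DMSO for no effect and wells without caspase-3 for full effect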
Target sequence (P42574 28-227 limits assumed): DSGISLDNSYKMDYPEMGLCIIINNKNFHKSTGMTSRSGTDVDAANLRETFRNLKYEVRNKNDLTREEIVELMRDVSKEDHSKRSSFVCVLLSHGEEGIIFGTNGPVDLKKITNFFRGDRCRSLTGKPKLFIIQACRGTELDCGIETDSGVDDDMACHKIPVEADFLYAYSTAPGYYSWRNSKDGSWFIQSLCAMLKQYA
Luc interf = interferes with luciferase luminescence in SENP counter-screen | inhibition, % at 12.5 µM | shares compounds with SENP7 block | 39% of 6,200 active | Pre-incubated SENP8/Z-RLRGG-aminoluciferin, luciferase luminescence interference;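 active means mean inhibition above about 50% when retested at one dose, limit read from the data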;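 further: plate controls were DMSO wells with completed reaction for no effect and substrate without enzyme for full effect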
Active calls of the source: *. Rows were chosen to be rich in hits. Some 2.8% of all compounds tested hit in one or more screens of this group.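 How the source made its calls, unless noted: active means mean inhibition above about 50% in the one-dose retest (limit read from the data); inactive means the rest.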

For COc1ccc2oc(=N)c(C(=O)Nc3ccccc3Cl)cc2c1 the results were HSP90 inh 1.1, SENP8 block-1 -255.9, SENP6 block 11.7, SENP7 block 61.0*, SENP8 block-2 -13.1, SENP8 conf 2.2, SENP6 conf 7.2, SENP7 confirm 8.7, Casp3 select 36.8 and Luc interf 10.1.
Screening COc1ccc(C(=O)c2cccc(C(=O)c3ccc(OC)c(C)c3)c2)cc1C returned HSP90 inh -0.8, SENP8 block-1 7.8, SENP6 block 2.8, SENP7 block 0.9 and SENP8 block-2 -2.0.
Screening CCc1cc2cc(C(=O)Nc3ccc(F)cc3)sc2s1 returned HSP90 inh -1.7, SENP8 block-1 13.1, SENP6 block 47.5, SENP7 block 79.4*, SENP8 block-2 18.2, SENP8 conf 5.1, SENP6 conf 12.4, SENP7 confirm -3.4, Casp3 select 10.7 and Luc interf -5.8.
`O=C(O)c1cccc(C(=O)Nc2cccc(NC(=O)C3CCCO3)c2)c1` (stereo unspecified) gave HSP90 inh 10.3, SENP8 block-1 5.7, SENP6 block 56.6*, SENP7 block 49.5, SENP8 block-2 42.4, SENP8 conf 74.1*, SENP6 conf 71.2*, SENP7 confirm 90.8*, Casp3 select 66.6* and Luc interf 47.3.
For COC(=O)[C@]12CCCCC=C1N(CCC1=CCCCC1)C(=O)[C@H](CC(=O)NCc1cccc(C(F)(F)F)c1)C2 the results were SENP8 block-1 12.2.
COc1ccc(NC(=S)NC(=NS(=O)(=O)c2ccc(Cl)cc2)c2ccccc2)cc1 was read as SENP8 block-1 10.6, SENP6 block 9.0, SENP7 block 0.8 and SENP8 block-2 -6.1.
Screening Cc1ccc2cc(CCNC(=O)c3ccc(S(=O)(=O)N4CCOCC4)cc3)c(=O)[nH]c2c1C returned HSP90 inh -1.6, SENP8 block-1 -62.8, SENP6 block -2.4, SENP7 block -1.5 and SENP8 block-2 0.7.
For Nc1nc2ccccc2n1/N=C/c1ccc(Br)cc1 the results were HSP90 inh 4.9, SENP8 block-1 13.1, SENP6 block 76.1*, SENP7 block -1.4, SENP8 block-2 66.9*, SENP8 conf 60.3*, SENP6 conf 62.6*, SENP7 confirm 90.3*, Casp3 select 48.7 and Luc interf 10.4.
For COC(=O)c1ccccc1OCCOCCOc1cccc2ccc(C)nc12 the results were HSP90 inh -0.4, SENP8 block-1 -172.0, SENP6 block -19.4, SENP7 block -5.9 and SENP8 block-2 -15.8.
O=C(Nc1cccc([N+](=O)[O-])c1)c1[nH]ncc1Cl was read as HSP90 inh -0.7, SENP8 block-1 14.0, SENP6 block 81.0*, SENP7 block 81.4*, SENP8 block-2 74.2*, SENP8 conf 66.7*, SENP6 conf 61.3*, SENP7 confirm 90.9*, Casp3 select 77.3* and Luc interf 54.2*.
`Cc1cccnc1NC(=O)c1sc2ccccc2c1Cl` gave HSP90 inh 0.1, SENP8 block-1 -22.3, SENP6 block 12.0, SENP7 block 14.7 and SENP8 block-2 -3.7.
`Nc1ccccc1C(=O)N1CCc2ccccc21` gave HSP90 inh -0.7, SENP8 block-1 -42.5, SENP6 block 55.1*, SENP7 block -15.9, SENP8 block-2 14.0, SENP8 conf 42.0, SENP6 conf 36.2, SENP7 confirm 25.4, Casp3 select 42.8 and Luc interf 55.0*.
For O=c1/c(=C/c2ccc(O)cc2)sc2n1CCCN=2 the results were HSP90 inh -5.1, SENP8 block-1 15.0, SENP6 block 85.9*, SENP7 block 63.5*, SENP8 block-2 80.3*, SENP8 conf 86.2*, SENP6 conf 84.4*, SENP7 confirm 95.6*, Casp3 select 88.4* and Luc interf 84.0*.
O=[N+]([O-])c1ccc(-n2nnnc2CN2CCCCC2)cc1 was read as HSP90 inh -1.8, SENP8 block-1 16.9, SENP6 block 1.0, SENP7 block 0.9 and SENP8 block-2 3.1.
`O=C(N/N=C/c1ccccc1Cl)c1nc2ccc([N+](=O)[O-])cc2c(=O)[nH]1` gave HSP90 inh -0.7, SENP8 block-1 -50.3, SENP6 block 57.2*, SENP7 block 46.1, SENP8 block-2 74.9*, SENP8 conf 46.6, SENP6 conf 52.8*, SENP7 confirm 47.9, Casp3 select 50.4* and Luc interf 44.7.
Screening CC(C)Cc1cc(C(=O)Nc2ccc3c(c2)OCO3)no1 returned HSP90 inh -0.1, SENP8 block-1 8.8, SENP6 block 66.4*, SENP7 block 53.1*, SENP8 block-2 39.9, SENP8 conf 16.6, SENP6 conf 39.0, SENP7 confirm 79.7*, Casp3 select 59.9* and Luc interf 7.6.
O/N=C/c1ccc2cccc(O)c2n1 was read as HSP90 inh 4.0, SENP8 block-1 14.2, SENP6 block 0.5, SENP7 block 3.7 and SENP8 block-2 -3.6.
For COc1cccc(Nc2c(F)c(F)c(F)c(F)c2C(=O)O)c1 the results were HSP90 inh 1.1, SENP8 block-1 15.9, SENP6 block -0.6, SENP7 block 5.2 and SENP8 block-2 2.7.
`CCOc1ccccc1NC(=O)C1CCN(S(=O)(=O)c2ccc(OC)c(OC)c2)CC1` gave HSP90 inh 0.4, SENP8 block-1 14.7, SENP6 block -9.0, SENP7 block 71.3*, SENP8 block-2 2.2, SENP8 conf 1.7, SENP6 conf 5.9, SENP7 confirm 7.2, Casp3 select 3.9 and Luc interf 2.6.
`COc1cc(C)c(C(=O)Oc2cc(C)c(C(=O)O)c(O)c2)c(O)c1` gave SENP8 block-1 33.5, SENP6 block 55.5*, SENP7 block -2.7, SENP8 block-2 55.4*, SENP8 conf 42.1, SENP6 conf 34.8, SENP7 confirm 63.6*, Casp3 select 22.1 and Luc interf 58.9*.
Screening COc1ccc(-c2c(C)oc3cc(O)cc(O)c3c2=O)cc1OC returned HSP90 inh 1.4, SENP8 block-1 7.3, SENP6 block -5.2, SENP7 block 7.6 and SENP8 block-2 -13.2.
Screening CCOC(=O)C1=C(C)Nc2ccccc2N=C1NC(=O)c1cccc(S(=O)(=O)NCc2ccccc2)c1 returned HSP90 inh 4.6, SENP8 block-1 7.5, SENP6 block 0.0, SENP7 block -0.8 and SENP8 block-2 1.1.
